High-throughput results: PubChem, Buhrlage Lab, Dana-Farber Cancer Institute and Novartis Institutes for BioMedical Research (Cambridge, Mass)
USP17 inh = blocks human USP17 ubiquitin-rhodamine cleavage | A8MUK1 | inhibition, % at 50 µM | hit rate 6.5% among 47,000 | purified USP17, Ub-rhodamine cleavage fluorescence, 3 h
USP28 block = blocks human USP28 ubiquitin-rhodamine cleavage | Q96RU2 | purified USP28, Ub-rhodamine cleavage fluorescence, 30 min | inhibition, % at 25 µM | hit rate 3% among 47,000
USP30 inh = inhibitors of human USP30 deubiquitinase; hit rate 5.3% among 47,000; Q70CQ3; purified USP30, Ub-rhodamine cleavage fluorescence; inhibition, % at 25 µM
USP8 block = blocks human USP8 ubiquitin-rhodamine cleavage | P40818 | purified USP8, Ub-rhodamine cleavage fluorescence, 30 min | inhibition, % at 20 µM | hit rate 4.2% among 47,000
Starred values were filed as active, the others as inactive. Most compounds without a hit are left out; they make up all but 13% or so of the library. No stated cut-off is given here; in the data, active means inhibition above about 30%; inactive means the rest.

How did COCCN1C[C@@H]2c3nc(NCC4CC4)ncc3CS(=O)(=O)[C@@H]2C1 do in these assays?
USP17 inh: -3; USP28 block: 10; USP30 inh: 12; USP8 block: -31

Results for O=C(NCC1CC1)[C@@]12CCCN(c3ncccn3)[C@@H]1CNC2 ?
USP17 inh: -9; USP28 block: -3; USP30 inh: 0; USP8 block: -60

How did CC1CCN(C[C@H]2CN3CC[C@H]2C[C@@H]3CNC(=O)Nc2ccccc2)CC1 do in these assays?
USP17 inh: 0; USP28 block: 12; USP30 inh: 8; USP8 block: -2

Results for O=C(CNC(=O)OCc1ccccc1)Nc1ccc(Br)cc1C(=O)c1ccccc1Cl ?
USP17 inh: 77*; USP28 block: -2; USP30 inh: -6; USP8 block: 1

Results for Cc1[nH]nc2c1C(c1cccc(F)c1)SCC(=O)N2 (configuration not stated) ?
USP17 inh: -3; USP28 block: -5; USP30 inh: -2; USP8 block: 3

How did COCCN1CCC2(COCCN(c3ncc(C)cn3)C2)C1 (configuration not stated) do in these assays?
USP17 inh: -10; USP28 block: -1; USP30 inh: 17; USP8 block: -142

What do the screens show for `O=C(CNC(=O)c1ccccc1Br)Nc1ccc(Br)cc1C(=O)c1ccccc1`?
USP17 inh: 22; USP28 block: 14; USP30 inh: 43*; USP8 block: 4

Results for N#Cc1ccc(COC(=O)C(O)(c2ccccc2)c2ccccc2)cc1 ?
USP17 inh: 17; USP28 block: 20; USP30 inh: 10; USP8 block: 5

Results for COc1ccc(OC)c(-c2c(C#N)c(C)nc3c2N2CCC3CC2)c1 ?
USP17 inh: 49*; USP28 block: 94*; USP30 inh: 43*; USP8 block: 0

What do the screens show for `O=C1CSC(c2ccc(F)cc2)c2c(n(C3CCCCCC3)[nH]c2=O)N1` (configuration not stated)?
USP17 inh: 17; USP28 block: 11; USP30 inh: 30*; USP8 block: 83*

Results for Oc1ccc2cc(Br)ccc2c1CN1CC=C(c2ccccc2)CC1 ?
USP17 inh: 9; USP28 block: 8; USP30 inh: 13; USP8 block: 44*

Results for CN(C)Cc1c[nH]c2c(OCc3ccccc3)cccc12 ?
USP17 inh: 8; USP28 block: 45*; USP30 inh: 35*; USP8 block: 1

How did Cc1nc(NCC2CC2)nc2c1COCC21CCN(CC(C)C)C1 (configuration not stated) do in these assays?
USP17 inh: -7; USP28 block: 8; USP30 inh: -2; USP8 block: -17

How did CCCCNC(=O)c1cc2cccnc2n(Cc2ccccc2)c1=O do in these assays?
USP17 inh: 69*; USP28 block: 28; USP30 inh: 24; USP8 block: -7

Results for CC(C)=CCC[C@H](C(=O)O)[C@@H]1CC[C@]2(C)C3=C(CC[C@@]12C)[C@@]1(C)CCC(=O)C(C)(C)C1CC3 (some centres not stated) ?
USP17 inh: 36*; USP28 block: 17; USP30 inh: 32*; USP8 block: 13

What do the screens show for `COC(=O)c1ccccc1NC(=O)CN1C(=O)CN=C(c2ccccc2)c2ccccc21`?
USP17 inh: 10; USP28 block: 11; USP30 inh: 6; USP8 block: 5

How did Cn1c(=O)c2ncnnc2n(C)c1=O do in these assays?
USP17 inh: 95*; USP28 block: 96*; USP30 inh: 83*; USP8 block: 98*

Results for COc1cc(N2CC[C@@H]3OCCN(C)[C@H]3CC2)ncn1 ?
USP17 inh: 11; USP28 block: 15; USP30 inh: 33*; USP8 block: -1

How did COc1ccccc1-c1cc([C@H]2CN3CC[C@H]2C[C@@H]3CN)n(C)n1 do in these assays?
USP17 inh: 0; USP28 block: -71; USP30 inh: -199; USP8 block: 54*
